Screening results: PubChem, National Center for Advancing Translational Sciences (NCATS)
Rows were chosen to be rich in hits. Some 11% of all compounds tested hit in one or more screens of this group.
IMPase inh: cell-permeable inhibitors of inositol monophosphatase (IMPase); P97697; CHO-M1 cells, IP1 accumulation, HTRF TR-FRET ratio; inhibition (IP1 accumulation), % at 46.1 µM; 120,000 tested, under 10 active; active = well fitted curve in the direction sought with a large enough effect in the signal ratio, not every such curve was filed as active; inconclusive = small, poorly fitted or top-dose-only effect, or a change in a side signal; inactive = no such curve, though single readings can be large or run the other way; the % refers to the signal ratio;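 also: cells stimulated with carbachol in lithium chloride buffer; plate controls were DMSO basal wells for no effect and reference inhibitor wells for full effect; higher means more IMPase inhibition seen as more IP1 and lower FRET ratio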
Target sequence (P97697 whole entry, looked up): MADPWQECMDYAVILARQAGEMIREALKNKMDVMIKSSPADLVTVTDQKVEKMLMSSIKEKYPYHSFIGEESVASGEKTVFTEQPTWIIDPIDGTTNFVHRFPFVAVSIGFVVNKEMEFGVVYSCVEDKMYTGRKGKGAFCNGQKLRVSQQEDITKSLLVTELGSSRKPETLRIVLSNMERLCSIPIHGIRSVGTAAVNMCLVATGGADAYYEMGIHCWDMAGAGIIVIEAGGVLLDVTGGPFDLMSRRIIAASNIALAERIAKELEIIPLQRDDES
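CHO-M1, 2000 cells/well, cultured 16–30 h; cpd up to 46 uM; carbachol (50 uM solution, stimulation buffer w/ 50 mM LiCl, pH 7.4), 30 min 37C; IP-One TR-FRET, 10 min RT; Ex 320/Em 665, 620; Hill-fit AC50.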
ALDH1A1 inh: ALDH1A1 (human) enzyme inhibition; P00352; Purified ALDH1A1, NADH fluorescence, propionaldehyde substrate; Potency, µM (doses to about 75.3 µM), for inactives: at the top dose activity, negative = inhibition, actives largely listed as inhibitors; 220,000 tested, 7.3% active; AID 1030;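 also: potency is read from the fitted curve at half-maximal effect; plate controls were no enzyme wells and a reference inhibitor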
IMPase Li inh: membrane-permeable IMPase blocker, potentiated with lithium | 210,000 tested, 0.35% active | Potency, µM (top dose mostly 59.4 µM), without a hit: at the highest dose activity, negative = IMPase inhibition, most hits filed as inhibitors | CHO-M1 cells, IP1 TR-FRET (IP-One), carbachol + lithium; active = well fitted curve in the direction sought with a large enough effect; inconclusive = small, poorly fitted or top-dose-only effect, or another doubt; inactive = no such curve, though single readings can be large; an effect the other way counts as inactive or inconclusive;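 also: IP1 builds up when IMPase is blocked and the TR-FRET signal falls; potency is read from the fitted curve at half-maximal effect; plate controls were basal vehicle for no effect and high inhibitor control for full effect; nearly all actives have a fitted effect of over 50% in size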
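Lithium-sensitised IP1 accumulation assay; M1-expressing CHO cells treated 30 min at 37C with compound. Competitive antibody detection by time-resolved FRET followed a 10 min room-temperature lysis step.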
PNC inhibitor: inhibitors of perinucleolar compartment assembly; PC3M PTB-GFP, PNC prevalence imaging, 16 h; stronger effect = lower value; activity change (PNC), negative = inhibition, % at 10 µM; 140,000 tested, 3.1% active; AID 2417;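 active = readout at or below -70, meaning at least 70% loss of cells showing the perinucleolar compartment, a nuclear body marking cancer cells; inconclusive = readout between -30 and a set limit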;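 also: plate controls were DMSO wells for no effect and camptothecin positive control wells for full effect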
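Read-out is percentage of cells bearing a perinucleolar compartment, from automated 20x imaging of fixed, Hoechst-stained PC3M PTB-GFP cells. Cells were seeded 4 h, then exposed 16 h to compound (23 nl of library stock) in duplicate plates.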
HPGD block: HPGD (human) dehydrogenase inhibition; purified HPGD, NADH fluorescence kinetic, PGE2 substrate; Potency, µM, for inactives: at the highest dose activity change, negative = inhibition, most hits filed as inhibitors; 150,000 tested, 4.3% active; AID 894; also: potency is read from the fitted curve at half-maximal effect
Target sequence (P15428 whole entry, looked up): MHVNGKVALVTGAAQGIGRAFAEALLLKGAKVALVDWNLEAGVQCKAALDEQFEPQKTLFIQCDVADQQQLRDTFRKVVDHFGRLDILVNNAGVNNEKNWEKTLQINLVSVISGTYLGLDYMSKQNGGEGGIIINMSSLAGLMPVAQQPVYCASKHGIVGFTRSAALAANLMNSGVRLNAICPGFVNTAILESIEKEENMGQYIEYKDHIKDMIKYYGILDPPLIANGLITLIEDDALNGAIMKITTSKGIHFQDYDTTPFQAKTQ
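NADH formation kinetics: reaction with 30 uM PGE2 and 1 mM NAD+ (final), 20 nM enzyme, Tris-HCl pH 8 with Tween 20, after 15 min compound preincubation at room temperature. Fluorescence change, last versus first of five reads.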
12-hLO inh: blocks human 12-lipoxygenase activity. purified 12-hLO, xylenol orange hydroperoxide absorbance. AID 1452. Potency, µM (highest dose often 57.1 µM), without a hit: at the highest dose activity change, negative = inhibition, most hits filed as inhibitors. 150,000 tested, 0.12% active. P18054; active = well fitted curve in the direction sought with a large enough effect; inconclusive = small, poorly fitted or top-dose-only effect, or another doubt; inactive = no such curve, though single readings can be large; an effect the other way counts as inactive or inconclusive; also: potency is read from the fitted curve at half-maximal effect; nearly all actives have a fitted effect of over 55% in size
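Purified human 12hLO (150 nM), preincubated 15 min with compound, then 40 uM arachidonic acid for 30 min, room temperature, Hepes pH 7.0 with 0.01% Triton X-100. Hydroperoxide detected by ferrous iron/xylenol orange; 573/405 nm absorbance ratio gives reaction progress.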
Active calls of the source: *; ? = inconclusive; / = no result shown; [ ] = remark or other dose. Unless noted, calls follow the shape of the dose curve; as a rule, active = well fitted inhibition curve with a large enough effect (not every such curve was filed as active); inconclusive = small, poorly fitted or top-dose-only effect, or another doubt; inactive = no such curve, though single readings can be large or run the other way. Unless noted, % is scaled to controls: 0 for no effect and ±100 for the full control effect.

SMILES | IMPase inh | ALDH1A1 inh | IMPase Li inh | PNC inhibitor | HPGD block | 12-hLO inh
C=CCNC(=S)NNC(=O)c1ccc(OCCCC)cc1 | -9 | 0% | 5% | -122* | -8% | -2%
COCCn1c(=O)c(-c2cccc(C#N)c2)nc2cnc(N(C)C)nc21 | / | -15% | -2% | / | / | /
COc1ccc(CCNC(=O)CCc2ccc(S(=O)(=O)NCC(C)C)cc2)cc1 | / | -10% | -2% | ? | -3% | -2%
Cc1ccccc1-c1nc2ccccc2c(=O)n1/N=C/c1ccccc1[N+](=O)[O-] | 12 | 14µM* | 35%[38.3 µM] | 9 | 22µM* | -30%
O=C(Nc1cc(Cl)c(O)c(Cl)c1)C1CCCO1 (stereo not drawn) | 14 | ? | 53%[38.3 µM] | -2 | 25µM* | -1%
CO[C@@H]1/C=C\CC(=O)N2CCC[C@@H]2C(=O)OC[C@H](C)C(=O)OC[C@H]1C | / | 10%[13.5 µM] | / | / | / | /
CN(C)c1nc(N(C)C)nc(N(C#N)CN2C(=O)c3ccccc3S2(=O)=O)n1 | / | 20µM* | 8% | / | / | /
CC(=O)OC1CC(OC(C)=O)[C@]2(C)C(CC(OC(C)=O)[C@@]3(C)C4=CC(=O)OC(c5ccoc5)[C@]4(C)CCC32)C1(C)C (stereo partly drawn) | / | -6% | 5% | / | 18% | -1%
Cc1nnc(SCC(C)C)[nH]c1=O | -2 | -4% | 1%[38.3 µM] | 7 | -11% | 6%
CC(C)CO/N=C1/C[C@@H](O)[C@@H](O)[C@@H]2[C@@H]3C(=O)N(Cc4ccccc4)C(=O)[C@H]3CC[C@H]12 | / | 3%[13.5 µM] | / | / | / | /
CCN(CC)S(=O)(=O)c1ccc(S(=O)(=O)N(Cc2ccccn2)Cc2ccco2)cc1 | 9 | 1.8µM* | 38%[38.3 µM] | ? | -10% | -6%
CCC(C)OC(=O)/C(C#N)=C\c1ccc(-c2cccc(C(F)(F)F)c2)o1 (stereo not drawn) | -12 | / | / | / | / | /
CCCN1C(=O)/C(=N\OCC(=O)NC23CC4CC(CC(C4)C2)C3)c2ccccc21 | -5 | 0.28µM* | 1% | -24 | 16µM* | 0%
O=C(NC12CC3CC(CC(C3)C1)C2)c1cc([N+](=O)[O-])ccc1N1CCOCC1 | / | 13µM* | 11% | / | / | /
CC(c1ccccc1)n1cc(C(=O)NCc2ccccn2)nn1 (stereo not drawn) | 0 | 2% | -8%[38.3 µM] | -5 | -4% | 5%
COc1cccc(OC)c1C(=O)NC(=S)Nc1cc(-c2nc3ccccc3[nH]2)ccc1Cl | 1 | 22µM* | 4% | 5 | -18% | 0%
Cc1cc2oc(=O)cc(-c3ccccc3)c2c(C)c1-c1ccoc1 | / | ? | 11% | / | -6% | -1%[0.00818 µM]
O=C(Nc1cccc(F)c1)c1ccccc1-c1ccccc1 | -1 | -11% | / | -103* | / | -1%
CCN(c1ccccc1)S(=O)(=O)c1ccc(OC)c(NC(=O)CN(C)C)c1 | / | -10% | 5% | / | / | /
COc1cc2c(cc1OC)C(c1cc3cc4c(cc3[nH]c1=O)OCO4)N(C(=O)C1CC1)CC2 (stereo not drawn) | 14 | ? | -1% | -100* | ? | -3%
COc1cc(OC)cc(C(=O)/C=C2\Sc3ccccc3N2C)c1 | / | ? | 18% | / | / | /
Cc1nnc(SCC2=C(C(=O)O)N3C(=O)[C@@H](NC(=O)Cn4cnnn4)[C@@H]3SC2)s1 | 0[20.6 µM] | 5%[20.9 µM] | -2% | / | -9% | -6%[25.6 µM]
Cc1cc(NC(=O)CSc2nncn2-c2ccccc2)no1 | / | 0% | -9% | / | / | /
CCCCC/C=N\NC(=O)Cc1ccc([N+](=O)[O-])cc1 | -8 | 11% | 1% | -95* | -8% | -8%
COc1ccc(C(=O)NC(=S)N2CCCCC2)cc1 | -2 | 16µM* | 31%[38.3 µM] | -7 | 18µM* | -23%
SMILES | IMPase inh | ALDH1A1 inh | IMPase Li inh | PNC inhibitor | HPGD block | 12-hLO inh
Cc1cc(F)ccc1NC(=O)c1ccc(NS(=O)(=O)c2cc(C(C)(C)C)ccc2C)cc1 | / | 2.5µM* | -3% | -16 | -11% | 2%
Nc1ccccc1SC1CC(=O)N(c2ccc(Cl)c(Cl)c2)C1=O (stereo not drawn) | / | 2% | / | / | / | /
Cc1ccc2cccnc2c1NC(=S)NC(=O)c1ccccc1 | 11 | 28µM* | 6% | -30 | -20% | -25%
CCc1nn(CC(=O)Nc2ccc(Br)c(C)c2)c(=N)s1 | / | 11µM* | 1% | / | / | /
COc1ccc(S(=O)(=O)N(Cc2ccccc2)Cc2nc3ccccc3c(=O)[nH]2)cc1 | 0 | 6.3µM* | -3%[38.3 µM] | 27 | -4% | 1%
CCOC(=O)c1ccc(-n2c(CN3CCC(O)CC3)nc3ccc([N+](=O)[O-])cc3c2=O)cc1 | / | ? | 4% | / | / | /
O=C(C1=C(O)C(=O)N(CCCN2CCOCC2)C1c1ccccn1)c1cc2ccccc2o1 (stereo not drawn) | ? | ? | 11µM* | ? | -7% | 0%
COC1=C(C(=O)c2ccccc2)C(=O)C2(CC=C(C)C)C[C@H](C(=O)OCC(F)(F)F)C(C)(C)[C@@]1(CC=C(C)C)C2=O (tested in a mixture with another compound) | / | -8% | 19% | / | -12% | 4%
Cc1cccc(-n2c3nc(=O)[nH]c(=O)c-3cc3c(Cl)cccc32)c1C | -5 | / | / | / | / | /
S=c1[nH]nc(-c2cccc(Cl)c2)n1Cc1ccccc1 | / | ? | -5% | 56 | 18µM* | -12%
Cc1noc(NS(=O)(=O)c2ccc(NC(=O)CCn3c(=O)oc4ccccc43)cc2)c1C | 1 | 4µM* | 50%[38.3 µM] | ? | -19% | 0%
CN1CCN(c2nc(-c3ccccc3)nc(-c3ccc(F)cc3)c2C#N)CC1 | / | 0% | 26% | / | / | /
COC(=O)CNC(=O)C1(C)C=CC2(CCCCC2)N1C(=O)OC (stereo not drawn) | / | 3% | -11% | / | -18% | -1%
O=c1cc(-c2ccccc2Cl)oc2c([N+](=O)[O-])c(O)cc(O)c12 | / | -11% | 12% | ? | 28µM* | -4%[0.00818 µM]
Cc1cc(C(=O)OCC(=O)Nc2ccccc2F)c(C)o1 | -1 | 0% | 4%[38.3 µM] | 39 | -7% | -1%
O=C(Oc1cccc(C(=S)N2CCCCC2)c1)c1ccccc1 | / | 2.5µM* | 0% | / | / | /
CC(OC(=O)c1cc2sccc2n1C)C(=O)NCc1cccs1 (stereo not drawn) | 3 | 8% | -1%[38.3 µM] | -81* | ? | -6%
Cc1cnc(CNc2ncnc3ccc(-c4ccccc4C)cc23)cn1 | / | -2% | 9% | / | / | /
CCC(=O)c1ccc(OCC(=O)c2ccc3c(c2)NC(=O)CO3)cc1 | / | 4% | / | / | / | /
